Source: PubChem BioAssay (National Center for Advancing Translational Sciences (NCATS))
The list is not random: actives were taken first. Their share in the collection is about 11%.
VACV Venus inh = inhibitors of vaccinia virus (Venus reporter); Vaccinia virus Venus reporter expression, fluorescence; Potency, µM (top dose mostly 36.5 µM), without a hit: at the highest dose activity change, negative = inhibition, actives largely listed as inhibitors; 330,000 compounds, 0.46% hits; AID 720580; calls by dose curve; tested in A549 cells; also: % is scaled to controls: 0 for no effect and ±100 for the full control effect; nearly all actives have a fitted effect of over 30% in size
Pf growth 48h = inhibits P. falciparum growth in the first generation, 48 h; P. falciparum luciferase growth in erythrocytes, 48 h; Potency, µM (doses to about 28.7 µM), inactives show at the highest dose activity change, negative = inhibition, actives largely listed as inhibitors; 310,000 compounds, 5.9% hits; also: % is scaled to controls: 0 for no effect and ±100 for the full control effect
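Luciferase-expressing parasites in RBCs, 2% Hct / 0.1% parasitemia final; RPMI 1640 + 0.5% Albumax; 37 C, 5% CO2, one generation; luminescence read-out, lower signal = inhibition.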
HCV inhibitor = blocks hepatitis C virus. Huh7.5.1 HCVcc-Cre infection, luciferase reporter, 44 h. Potency, µM (series often up to 41.8 µM), for the others: at the highest dose activity change, negative = inhibition, usual class: inhibitors. 340,000 compounds, 3.4% hits. AID 651820; also: % is scaled to controls: 0 for no effect and ±100 for the full control effect
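Compounds are dispensed onto cells plated 4 h earlier at 1,000 per well, with HCVcc-Cre virus (about 0.5 moi) added next. Following 44 h of culture, luminescent signal is measured for 15 sec after 15 min with substrate at room temperature.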
Pf growth 96h = P. falciparum growth inhibition at 96 hours; P. falciparum luciferase reporter growth, 96 h; Potency, µM (top dose mostly 28.7 µM), for the others: at the top dose activity change, negative = inhibition, usual class: inhibitors; 320,000 compounds, 6.9% hits; also: % is scaled to controls: 0 for no effect and ±100 for the full control effect
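Infected RBCs, 2% Hct / 0.05% parasitemia final; luciferase-reporter P. falciparum; cpd 96 h, 37 C, 5% CO2; luciferase detection reagent; luminescence.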
Vaccinia mCherry = vaccinia inhibition (mCherry reporter); Vaccinia virus mCherry reporter infection, fluorescence; Potency, µM (titrated, usually from 36.5 µM), for the others: at the top dose activity change, negative = inhibition, usual class: inhibitors; 310,000 compounds, 0.63% hits; calls by dose curve; tested in A549 cells; also: % is scaled to controls: 0 for no effect and ±100 for the full control effect; nearly all actives have a fitted effect of over 35% in size
NS1 function inh = blocks influenza NS1 protein function | Potency, µM (highest dose often 46.1 µM), for inactives: top-dose activity, positive = more growth | 270,000 compounds, 0.4% hits; calls by dose curve; also: actives are rising curves; nearly all actives have a fitted effect of over 50% in size
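OD600 was taken as the measure of yeast growth restored by compound in an NS1-expressing S. cerevisiae strain. Cells had been washed out of glucose medium and diluted 1:100 into galactose -URA medium, pH 6.0.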
Starred values were filed as active, the others as inactive; [ ] = another dose, or the depositor's remark. Unless noted, calls follow the shape of the dose curve; as a rule, active = well fitted inhibition curve with a large enough effect; inconclusive = small, poorly fitted or top-dose-only effect, or another doubt; inactive = no such curve, though single readings can be large or run the other way. Potency is read from the fitted curve at half-maximal effect.

Cc1cccc(CCNC(=O)CC2C(=O)NCCN2CC2CCCCC2)n1 (configuration not stated) was read as VACV Venus inh -0.1%, Pf growth 48h inconclusive, HCV inhibitor 9.4%, Pf growth 96h inconclusive, Vaccinia mCherry 0.0% and NS1 function inh 1.0%.
O=C(Cn1cc(SCc2ccc(F)cc2)c2ccccc21)N1CCCC1 was read as VACV Venus inh -13.9% and Vaccinia mCherry -11.1%.
Screening Cc1ccc(NC(=O)CSc2ncn[nH]2)cc1 returned VACV Venus inh -4.5%, Pf growth 48h -1.0%, HCV inhibitor 12.5%, Pf growth 96h 21.9% and Vaccinia mCherry 2.6%.
`CCCCCn1c(CNC(=O)c2cccs2)nc2ccccc21` gave VACV Venus inh -19.2%, Pf growth 48h inconclusive, HCV inhibitor -2.4%, Pf growth 96h 0.586µM*, Vaccinia mCherry -16.1% and NS1 function inh -7.5%.
For O=C(Nc1ccc(-c2cn3ccsc3n2)cc1)C1CCCC1 the results were VACV Venus inh inconclusive, Pf growth 48h 48.4%, HCV inhibitor -27.1%, Pf growth 96h 13.9%, Vaccinia mCherry inconclusive and NS1 function inh -17.0%.
`N/C(CN1CCCC1=O)=N\OC(=O)c1ccc(Cl)cc1` gave VACV Venus inh 0.4%, Pf growth 48h 0.6%, HCV inhibitor 34.1%, Pf growth 96h 11.7µM*, Vaccinia mCherry -8.0% and NS1 function inh 25.0%.
Screening CSc1ncccc1C(=O)NCc1ccc(C)cc1 returned VACV Venus inh 10µM*, HCV inhibitor 5.7%, Pf growth 96h 1.7%, Vaccinia mCherry inconclusive and NS1 function inh 6.6%.
Screening Cc1ccc(CCNC(=O)C2CCN(C(=O)N(C)C)CC2)cc1 returned VACV Venus inh -1.9%, HCV inhibitor 11.1%, Pf growth 96h 1.31µM*, Vaccinia mCherry -4.0% and NS1 function inh -18.4%.
Screening CCc1nnc(NC(=O)c2ccc(S(=O)(=O)N3CCCC(C)C3)cc2)o1 (configuration not stated) returned Pf growth 48h inconclusive, HCV inhibitor -26.3%, Pf growth 96h inconclusive and NS1 function inh -29.1%.
For COc1ccccc1C(=O)NNS(=O)(=O)c1ccc(F)cc1 the results were VACV Venus inh -2.1%, Pf growth 48h 3.3%, HCV inhibitor 28.0%, Pf growth 96h 4.15µM*, Vaccinia mCherry inactive and NS1 function inh -3.2%.
For CCOc1ccc(-c2nc(S(=O)(=O)c3ccccc3)c(NC)o2)cc1 the results were VACV Venus inh -8.8%, Pf growth 48h 2.7%, HCV inhibitor 5.5%, Pf growth 96h inconclusive, Vaccinia mCherry inactive and NS1 function inh 7.5%.
`CCNC(=O)CC1C(=O)N(c2ccc(C)cc2)C(=O)N1CCC(C)C` (configuration not stated) gave VACV Venus inh -1.9%, Pf growth 48h 14.2%, HCV inhibitor 20.2%, Pf growth 96h 11.7µM*, Vaccinia mCherry -4.7% and NS1 function inh -3.1%.
c1ccc(COc2ccc(OCCCCN3CCCCC3)cc2)cc1 was read as VACV Venus inh -25.4%, HCV inhibitor 25.1µM*, Pf growth 96h inconclusive, Vaccinia mCherry -13.1% and NS1 function inh -10.7%.
COc1ccc(CNc2nc(=S)[nH]c3cc(OC)c(OC)cc23)cc1 was read as Pf growth 48h -29.5%, HCV inhibitor -4.0%, Pf growth 96h -19.8% and NS1 function inh 1.1%.
Screening C=CCn1c(SCC(=O)NC2(C)CCS(=O)(=O)C2)nc2ccccc21 (configuration not stated) returned HCV inhibitor 3.2%.
For CC(CCc1ccccc1)NC(C)C(O)c1ccc(O)cc1 (configuration not stated) the results were VACV Venus inh -15.0%, Pf growth 48h inconclusive, HCV inhibitor inconclusive, Pf growth 96h 1.9µM*, Vaccinia mCherry -2.5% and NS1 function inh -5.0%.
For CC1(C)Cc2c(cnn2-c2ccc(F)cc2)C(NC(=O)CCN2CCCCO2)C1 (configuration not stated) the results were VACV Venus inh -13.6%, Pf growth 48h -24.5%, HCV inhibitor 1.4%, Pf growth 96h inconclusive, Vaccinia mCherry inactive and NS1 function inh 4.8%.
Screening CCN(c1ccccc1)S(=O)(=O)c1ccc(C(=O)Nc2nnc(C3CC3)o2)cc1 returned VACV Venus inh -27.7%, Pf growth 48h 9.28µM*, HCV inhibitor inconclusive, Pf growth 96h inconclusive and Vaccinia mCherry -27.9%.
For CCOC(=O)c1ccc(NC(=S)N2CCN(CCN=CC3=C(O)CC(C)(C)CC3=O)CC2)cc1 the results were VACV Venus inh -7.6%, Pf growth 48h -25.0%, HCV inhibitor inconclusive, Pf growth 96h 4.9%, Vaccinia mCherry inactive and NS1 function inh 1.3%.
For CCN1C(=O)[C@H]2[C@@H](c3ccc(C)cc3)N3C(=O)N(c4cccc(Cl)c4)C(=O)[C@@]3(Cc3ccc(Cl)cc3)[C@H]2C1=O the results were VACV Venus inh -22.3%, Pf growth 48h inconclusive, HCV inhibitor inconclusive, Pf growth 96h inconclusive and Vaccinia mCherry inactive.
For N/C(Cn1cncn1)=N\NC(=O)C(=O)Nc1ccc(Cl)cc1Cl the results were VACV Venus inh -8.4%, Pf growth 48h 31.8%, HCV inhibitor 3.2%, Pf growth 96h inconclusive, Vaccinia mCherry inconclusive and NS1 function inh 3.8%.
`CC(C)(C)c1ccc(S(=O)(=O)/N=C2\C=C(NS(=O)(=O)c3ccccc3)C(=O)c3ccccc32)cc1` gave VACV Venus inh 6.9%, Pf growth 48h -8.5%, HCV inhibitor -19.2%, Pf growth 96h 3.4%, Vaccinia mCherry inactive and NS1 function inh 10.0%.
`O=C(NCc1cccc(C(F)(F)F)c1)N1CCN(S(=O)(=O)c2ccccc2F)CC1` gave VACV Venus inh -15.1%, Pf growth 48h -12.1%, HCV inhibitor -21.2%, Pf growth 96h -10.0%, Vaccinia mCherry -16.7% and NS1 function inh -4.4%.
CCN(C(=O)[C@@H]1CCCN1C(=O)c1cccs1)c1nc2cc(Cl)ccc2s1 was read as VACV Venus inh -15.8%, Pf growth 48h 11.5%, HCV inhibitor 10µM*, Pf growth 96h 1.1%, Vaccinia mCherry -11.5% and NS1 function inh 16.0%.
CCn1c(O)c(N=NC(=O)CNC(=O)c2ccccc2F)c2ccccc21 was read as Pf growth 48h 23.4%, HCV inhibitor -18.3%, Pf growth 96h inconclusive and NS1 function inh -8.3%.
Screening CC(C)OC(=O)CSc1nc(N2CCOCC2)c2c(c1C#N)CC(C)(C)OC2 returned VACV Venus inh -11.5%, Pf growth 48h 4.65µM*, HCV inhibitor -21.1%, Pf growth 96h inconclusive, Vaccinia mCherry -1.8% and NS1 function inh -4.1%.
